Inhibition data for 37 compounds are collected here from PubChem BioAssay AID624481 (The Scripps Research Institute Molecular Screening Center, 2012).

Unmarked numbers belong to inactive results. Active and inactive are the calls of the source. Rule as the data show it: active = inhibition above about 50%; inactive = the rest.

The target of this assay is Prolyl endopeptidase-like (Mus musculus) (UniProt Q8C167). The assay is described as follows: mouse PREPL enzyme inhibition by screening hits – biochemical, gel-based competitive ABPP, fluorescence, HTS hits, PREPL inhibitor project (AID 624481). Particulars: purified mouse PREPL, at 20 µM, hits give high values.
Chain of Prolyl endopeptidase-like (Mus musculus) (Q8C167 whole entry, looked up): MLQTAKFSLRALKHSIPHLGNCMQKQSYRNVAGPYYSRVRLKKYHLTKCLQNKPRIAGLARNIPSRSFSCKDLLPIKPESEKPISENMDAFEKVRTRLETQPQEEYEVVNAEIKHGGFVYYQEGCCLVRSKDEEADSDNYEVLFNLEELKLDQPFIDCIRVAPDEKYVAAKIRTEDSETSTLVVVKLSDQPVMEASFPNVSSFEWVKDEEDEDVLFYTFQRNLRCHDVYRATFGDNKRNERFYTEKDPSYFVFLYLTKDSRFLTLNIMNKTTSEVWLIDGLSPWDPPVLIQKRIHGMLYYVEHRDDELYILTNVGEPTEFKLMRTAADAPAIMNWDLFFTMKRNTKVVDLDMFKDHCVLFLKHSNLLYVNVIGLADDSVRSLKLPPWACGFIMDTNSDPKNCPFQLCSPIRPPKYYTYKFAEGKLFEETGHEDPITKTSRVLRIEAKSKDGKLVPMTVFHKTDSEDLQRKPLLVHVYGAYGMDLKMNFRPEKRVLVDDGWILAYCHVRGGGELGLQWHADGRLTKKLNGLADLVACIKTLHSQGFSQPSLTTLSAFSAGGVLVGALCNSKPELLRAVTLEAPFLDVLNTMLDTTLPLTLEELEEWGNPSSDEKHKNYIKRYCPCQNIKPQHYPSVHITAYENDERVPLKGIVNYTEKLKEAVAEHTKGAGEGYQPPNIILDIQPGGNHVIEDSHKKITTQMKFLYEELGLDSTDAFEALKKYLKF
Regarding `CC(C)(C)n1cnc2cc(NCc3ccc(Br)cc3)ccc21`, the inhibition is -12%. In the case of `CCOc1ccc2[nH]c3c(N4CCc5ccccc5C4)ncnc3c2c1` it was 1%; in that of `COc1ccc(OCC(=O)NNc2c3ccccc3nc3ccccc23)cc1`, -2%; in that of `CN(C)c1ccc(NC(=O)c2ccc(Cn3cc([N+](=O)[O-])cn3)cc2)cc1`, -9%. As to `CC1(C)N=C(N)N=C(N)N1c1ccc(Oc2ccc(Cl)cc2)c(Cl)c1`, the inhibition was -35%.

In the case of `C#CCOCCOCCOCCNc1nc(N2CCN(C(=O)C(Cc3cc4ccccc4[nH]3)n3cc(C(N)C(C)CC)nn3)CC2)nc(N2CCN(C(=O)C(Cc3cc4ccccc4[nH]3)n3cc(C(N)C(C)CC)nn3)CC2)n1` (configuration not stated), the inhibition is -161%. Regarding `Cc1cc(/C=C2\SC(=Nc3ccc(F)cc3)NC2=O)c(C)n1-c1ccc(S(N)(=O)=O)cc1`, the inhibition was 28%. Under `CN1CCN(c2ccc(NC(=O)COc3cccc4ccccc34)cc2)CC1` stands 15%; under `CC(=O)N1CCN(c2ccc(NC(=O)COc3ccc(Cl)cc3Cl)cc2)CC1`, -20%. Under `COc1ccc(C(CCNCc2ccc(N(C)C)cc2)c2ccccc2)cc1` (configuration not stated) stands -124%; under `C#CCOCCOCCOCCNc1nc(N2CCN(C(=O)C(Cc3ccc(O)cc3)n3cc(C(N)CC(C)C)nn3)CC2)nc(N2CCN(C(=O)C(Cc3cc4ccccc4[nH]3)n3cc(C(N)Cc4ccc(O)cc4)nn3)CC2)n1` (configuration not stated), -100%.

Turning to `Nc1cc([N+](=O)[O-])cc2oc(-c3ccccc3)cc12`, the inhibition was -25%.

On to `COc1cccc2cc(C(=O)C3=C(O)C(=O)N(CCN4CCOCC4)C3c3ccc(C(C)(C)C)cc3)oc12` (configuration not stated), for which the inhibition was -36%. In the case of `Cc1noc(C)c1S(=O)(=O)N(C)C[C@H]1Oc2c(NC(=O)Nc3ccc(C(F)(F)F)cc3)cccc2C(=O)N([C@H](C)CO)C[C@@H]1C`, the inhibition is 9%. For the compound `CN1CCN(c2ccc(NC(=O)COc3ccc4ccccc4c3)cc2)CC1`, the inhibition is -21%.

Take `CC(C)c1ccc(CNc2ccc(N3CCOCC3)cc2)cc1`: the inhibition was -12%. Under `CC(C)[C@@H]1CN=C(N)N1C[C@@H]1CCCN1C[C@H](C)N1C[C@@H](Cc2ccccc2)N(CCc2ccc(Cl)c(Cl)c2)C1=N` stands -62%; under `CC[C@@H](C)[C@@H]1CN([C@@H](CN2CCC[C@H]2CN2C(N)=NC[C@H]2C(C)C)C(C)C)C(=N)N1CCc1ccc(Cl)c(Cl)c1`, -64%; under `Cc1c(CN(C)C)c2c(n1Cc1ccccc1)C(=O)c1ccc(Br)cc1-2`, -33%. In the case of `Cc1ccc2c(CC(=O)Nc3ccc(N4CCN(C)CC4)cc3C)coc2c1` it was -3%; in that of `C#CCOCCOCCOCCNc1nc(N2CCN(C(=O)CCCCCCCCCCNC(=O)[C@H](CCCCN)n3cc(CCO)nn3)CC2)nc(N2CCN(C(=O)CCCCCCCCCCNC(=O)[C@H](CCCCN)n3cc(C[C@@H](C)CC)nn3)CC2)n1`, -141%; in that of `Cc1cc(NN=Cc2ccc(O)cc2)c2cccc(C)c2n1`, 1%.

For the compound `C#CCOCCOCCOCCNc1nc(N2CCN(C(=O)CCCCCCCCCCNC(=O)Cn3cc(CCCCCN)nn3)CC2)nc(N2CCN(C(=O)CCCCCCCCCCNC(=O)[C@H](CO)n3cc(CCCCCN)nn3)CC2)n1`, the inhibition was -38%. In the case of `CN(C)CCN1C(=O)C(O)=C(C(=O)c2cc3ccccc3o2)C1c1ccc(N(C)C)cc1` (configuration not stated) it was -47%. Under `CNC(=S)N1N=C(c2ccc(C)cc2)CC1c1ccc(N(C)C)cc1` (configuration not stated) stands -85%; under `Clc1ccc2nc(-c3ccccn3)c(Nc3ccc4c(c3)OCO4)n2c1`, -49%. In the case of `COc1ccc(N2CCN(C(=O)c3cn(C4CCCC4)c(=O)c4c3c3ccccc3n4C)CC2)cc1` it was 92% (active). In the case of `O=C(C1=C[C@@H](c2ccc(Br)cc2)C[C@@H](OCc2ccc(CO)cc2)O1)N1CCOCC1`, the inhibition is -26%. In the case of `CC(C)[C@H](CN1CCC[C@H]1CN1C(N)=NC[C@@H]1Cc1ccccc1)N1C[C@@H](Cc2ccccc2)N(CCc2ccc(Cl)c(Cl)c2)C1=N`, the inhibition is -75%.

As for `CCCCNc1c(-c2ccc(SC(C)CC)cc2)nc2cnccn12` (configuration not stated), the inhibition was -22%. In the case of `Cc1cccc(C2CC(c3ccc(Cl)cc3)Nc3nc(N)nn32)c1` (configuration not stated) it was -60%. In the case of `c1ccc(N2CCN(c3nc(NCc4ccco4)c4ccccc4n3)CC2)cc1` it was 94% (active). For the compound `Oc1c(CN2CCCCC2)cc(COCc2ccccc2)c2cccnc12`, the inhibition is 92% (active). `CN1CCc2c(sc3c2C(=O)NC(c2cn(Cc4ccccc4)c4ccccc24)N3)C1` (configuration not stated): the inhibition was 7%. As to `c1ccc(-c2nc3ccccn3c2NC2CCCC2)nc1`, the inhibition is -69%. For the compound `Cc1ccc2nc3c(cc(C(=O)NCCc4ccccc4)c(=N)n3CCCN3CCOCC3)c(=O)n2c1`, the inhibition was -43%. Under `CCC(=O)N1CCN(c2ccc(NC(=O)COc3cccc(C)c3C)cc2)CC1` stands -49%.

What is called inhibition is the relative decrease from the control value, in per cent.
